The record followed here is paper PMC7862700, “An all-to-all approach to the identification of sequence-specific readers for epigenetic DNA modifications on cytosine”.

What all share (assay): DAPPL (digital affinity profiling via proximity ligation, sequencing); 10 mM Tris-HCl pH 7.5, 50 mM NaCl, 1 mM DTT, 4% glycerol, room temperature, 30 min; GST-TFs on glutathione beads, 16-mer random dsDNA library, 0.1% formaldehyde crosslink after washing; high values mean tight binding
The target of one assay is T1, FLI1 (Homo sapiens, UniProt Q01543 1-452).
T1 sequence: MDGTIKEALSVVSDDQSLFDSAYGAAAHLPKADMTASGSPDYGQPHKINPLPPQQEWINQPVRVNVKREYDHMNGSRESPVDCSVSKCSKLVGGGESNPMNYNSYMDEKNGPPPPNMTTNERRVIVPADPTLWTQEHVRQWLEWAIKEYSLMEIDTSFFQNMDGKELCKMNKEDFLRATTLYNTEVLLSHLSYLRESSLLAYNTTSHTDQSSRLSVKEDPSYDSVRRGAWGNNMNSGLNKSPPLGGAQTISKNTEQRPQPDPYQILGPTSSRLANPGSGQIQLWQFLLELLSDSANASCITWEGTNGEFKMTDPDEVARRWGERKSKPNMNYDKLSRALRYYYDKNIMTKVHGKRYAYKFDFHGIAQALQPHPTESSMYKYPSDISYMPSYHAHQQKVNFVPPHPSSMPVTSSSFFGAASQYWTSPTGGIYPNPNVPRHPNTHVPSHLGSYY
Particulars: protein: recombinant; tags: N-terminal GST; dsDNA, one strand shown. The method in brief:
(§1)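 Human transcription factors were made in yeast as GST fusions, captured on glutathione beads and barcoded with DNA. With a tag-only sample included, the pool was incubated with 200 nmole of a random double-stranded 16-mer DNA library in Tris/NaCl/DTT/glycerol buffer at room temperature for 30 min, then crosslinked with 0.1% formaldehyde after washing, ligated by proximity, amplified and sequenced. For binding signal, each hexamer's read frequency for a factor is divided by its frequency for the tag-only sample.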

The target in a further assay is T2, ELK1 (Homo sapiens, UniProt P19419 1-428).
T2 sequence: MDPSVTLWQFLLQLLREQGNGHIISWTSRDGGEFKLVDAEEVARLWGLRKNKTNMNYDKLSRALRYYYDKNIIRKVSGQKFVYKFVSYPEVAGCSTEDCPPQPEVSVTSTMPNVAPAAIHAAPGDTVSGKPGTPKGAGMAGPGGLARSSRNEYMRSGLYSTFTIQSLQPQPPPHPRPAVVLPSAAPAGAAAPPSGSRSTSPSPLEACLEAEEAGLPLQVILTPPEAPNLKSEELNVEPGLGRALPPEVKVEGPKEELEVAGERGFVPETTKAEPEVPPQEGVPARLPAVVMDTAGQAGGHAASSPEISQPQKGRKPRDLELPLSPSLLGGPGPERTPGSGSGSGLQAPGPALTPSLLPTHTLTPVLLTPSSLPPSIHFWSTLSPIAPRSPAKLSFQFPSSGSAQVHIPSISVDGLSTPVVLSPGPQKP
Particulars: protein: recombinant; tags: N-terminal GST; dsDNA, one strand shown. Summed up: as §1

For a further assay, the target named is T3, GABPA (Homo sapiens, UniProt Q06546 1-454).
T3 sequence: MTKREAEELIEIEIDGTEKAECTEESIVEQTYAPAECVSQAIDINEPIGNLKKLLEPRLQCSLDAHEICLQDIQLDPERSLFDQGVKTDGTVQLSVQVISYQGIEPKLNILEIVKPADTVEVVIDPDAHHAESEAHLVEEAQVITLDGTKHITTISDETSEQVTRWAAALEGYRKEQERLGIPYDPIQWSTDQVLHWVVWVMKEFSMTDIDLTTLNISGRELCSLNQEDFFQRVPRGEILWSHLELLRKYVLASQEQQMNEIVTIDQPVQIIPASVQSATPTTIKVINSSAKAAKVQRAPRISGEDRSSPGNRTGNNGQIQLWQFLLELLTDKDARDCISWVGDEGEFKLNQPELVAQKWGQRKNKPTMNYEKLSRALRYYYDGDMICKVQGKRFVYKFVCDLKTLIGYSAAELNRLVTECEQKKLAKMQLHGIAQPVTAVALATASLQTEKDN
Particulars: protein: recombinant; tags: N-terminal GST; dsDNA, one strand shown. The method in brief:
as §1

The target in the next assay is T4, ERG (Homo sapiens, UniProt P11308 1-479).
T4 sequence: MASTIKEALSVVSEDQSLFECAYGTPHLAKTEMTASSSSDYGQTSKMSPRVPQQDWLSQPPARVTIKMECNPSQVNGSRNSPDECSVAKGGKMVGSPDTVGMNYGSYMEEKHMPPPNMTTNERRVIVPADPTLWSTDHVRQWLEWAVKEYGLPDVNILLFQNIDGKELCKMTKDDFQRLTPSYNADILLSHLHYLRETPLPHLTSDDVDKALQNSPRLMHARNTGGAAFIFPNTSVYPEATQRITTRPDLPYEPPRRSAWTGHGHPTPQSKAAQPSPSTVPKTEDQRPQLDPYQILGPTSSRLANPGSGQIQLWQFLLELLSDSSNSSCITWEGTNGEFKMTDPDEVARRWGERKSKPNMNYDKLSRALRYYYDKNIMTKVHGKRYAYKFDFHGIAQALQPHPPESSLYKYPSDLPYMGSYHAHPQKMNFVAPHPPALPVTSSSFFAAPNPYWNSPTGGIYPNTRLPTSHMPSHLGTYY
Particulars: protein: recombinant; tags: N-terminal GST; dsDNA, one strand shown. The method in brief:
as §1

In another assay the target is ELF1 (Homo sapiens, UniProt P32519 1-619). Conditions: protein: recombinant; tags: N-terminal GST; dsDNA, one strand shown. The method in brief: as §1
Chain of ELF1 (P32519 whole entry): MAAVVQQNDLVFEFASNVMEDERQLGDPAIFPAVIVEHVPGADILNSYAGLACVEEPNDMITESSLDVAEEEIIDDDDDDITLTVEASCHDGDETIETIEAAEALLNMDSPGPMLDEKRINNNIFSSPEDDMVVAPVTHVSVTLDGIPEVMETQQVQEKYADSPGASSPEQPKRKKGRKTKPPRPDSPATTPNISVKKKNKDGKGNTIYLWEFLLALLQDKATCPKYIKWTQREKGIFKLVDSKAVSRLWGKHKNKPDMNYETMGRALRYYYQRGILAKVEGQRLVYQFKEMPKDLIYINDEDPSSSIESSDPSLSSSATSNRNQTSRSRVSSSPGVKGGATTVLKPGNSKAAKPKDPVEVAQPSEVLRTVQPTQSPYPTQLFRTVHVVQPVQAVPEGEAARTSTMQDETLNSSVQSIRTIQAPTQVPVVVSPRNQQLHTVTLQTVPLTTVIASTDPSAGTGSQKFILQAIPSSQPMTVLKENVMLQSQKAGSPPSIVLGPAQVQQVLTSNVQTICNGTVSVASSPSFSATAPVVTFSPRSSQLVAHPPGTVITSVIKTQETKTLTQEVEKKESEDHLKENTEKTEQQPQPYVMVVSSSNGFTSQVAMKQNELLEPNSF
For another assay, the target named is T5, EHF (Homo sapiens, UniProt Q9NZC4 1-300).
T5 sequence: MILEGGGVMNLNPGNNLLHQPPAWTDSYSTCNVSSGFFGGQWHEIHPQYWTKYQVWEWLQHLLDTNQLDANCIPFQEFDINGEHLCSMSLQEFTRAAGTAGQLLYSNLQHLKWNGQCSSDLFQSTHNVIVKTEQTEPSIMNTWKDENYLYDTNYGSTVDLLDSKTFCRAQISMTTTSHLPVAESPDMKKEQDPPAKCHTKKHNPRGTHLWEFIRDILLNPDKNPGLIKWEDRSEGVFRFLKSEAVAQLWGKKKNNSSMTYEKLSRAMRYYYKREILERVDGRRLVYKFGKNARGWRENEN
Particulars: protein: recombinant; tags: N-terminal GST; dsDNA, one strand shown. The method in brief:
as §1

A further assay addresses SPI1 (Homo sapiens, UniProt P17947 1-270). Particulars: protein: recombinant; tags: N-terminal GST; dsDNA, one strand shown. The method in brief:
as §1

A further assay deals with SPIB (Homo sapiens, UniProt Q01892 1-262). Conditions: protein: recombinant; tags: N-terminal GST; dsDNA, one strand shown. The method in brief:
as §1

In the next assay the target is T6, ELK3 (Homo sapiens, UniProt P41970 1-407).
T6 sequence: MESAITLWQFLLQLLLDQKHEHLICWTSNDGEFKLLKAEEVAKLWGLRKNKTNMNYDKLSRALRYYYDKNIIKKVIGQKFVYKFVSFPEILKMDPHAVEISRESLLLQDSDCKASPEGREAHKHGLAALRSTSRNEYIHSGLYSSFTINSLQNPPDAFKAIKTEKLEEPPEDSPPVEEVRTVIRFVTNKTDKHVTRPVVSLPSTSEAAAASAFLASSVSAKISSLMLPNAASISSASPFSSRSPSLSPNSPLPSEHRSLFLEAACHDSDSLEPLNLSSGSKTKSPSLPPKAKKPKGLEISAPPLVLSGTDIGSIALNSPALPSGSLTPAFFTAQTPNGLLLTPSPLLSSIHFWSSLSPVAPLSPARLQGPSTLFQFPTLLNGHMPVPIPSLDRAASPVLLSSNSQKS
Particulars: protein: recombinant; tags: N-terminal GST; dsDNA, one strand shown. The method in brief: as §1

A further assay deals with T7, FEV (Homo sapiens, UniProt Q99581 1-238).
T7 sequence: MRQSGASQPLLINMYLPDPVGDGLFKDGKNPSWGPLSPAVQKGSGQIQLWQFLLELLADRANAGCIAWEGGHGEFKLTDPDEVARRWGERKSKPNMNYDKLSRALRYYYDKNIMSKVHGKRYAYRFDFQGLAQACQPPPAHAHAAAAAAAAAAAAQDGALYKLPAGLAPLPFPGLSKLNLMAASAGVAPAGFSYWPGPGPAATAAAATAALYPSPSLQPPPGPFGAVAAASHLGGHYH
Particulars: protein: recombinant; tags: N-terminal GST; dsDNA, one strand shown. Summed up:
as §1

Another assay deals with ETV5 (Homo sapiens, UniProt P41161 1-510). Conditions: protein: recombinant; tags: N-terminal GST; dsDNA, one strand shown. The method in brief: as §1
Chain of ETV5 (P41161 whole entry): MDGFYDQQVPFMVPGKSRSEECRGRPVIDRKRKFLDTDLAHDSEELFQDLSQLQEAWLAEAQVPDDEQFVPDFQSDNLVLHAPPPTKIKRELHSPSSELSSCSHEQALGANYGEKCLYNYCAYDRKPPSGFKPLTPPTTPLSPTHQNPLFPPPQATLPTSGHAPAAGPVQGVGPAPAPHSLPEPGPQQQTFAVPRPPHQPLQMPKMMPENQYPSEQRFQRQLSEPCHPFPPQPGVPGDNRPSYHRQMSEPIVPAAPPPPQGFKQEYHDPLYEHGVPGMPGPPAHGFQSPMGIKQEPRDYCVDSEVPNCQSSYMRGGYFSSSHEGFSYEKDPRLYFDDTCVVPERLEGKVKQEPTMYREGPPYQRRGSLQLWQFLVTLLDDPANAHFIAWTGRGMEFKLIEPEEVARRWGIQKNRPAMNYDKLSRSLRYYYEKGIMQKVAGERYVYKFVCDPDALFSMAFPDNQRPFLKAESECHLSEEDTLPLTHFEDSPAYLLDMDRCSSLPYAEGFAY
The next assay deals with HSF1 (Homo sapiens, UniProt Q00613 1-529). Particulars: protein: recombinant; tags: N-terminal GST; chain copies: 3; dsDNA, one strand shown. The method in brief: as §1
Chain of HSF1 (Q00613 whole entry): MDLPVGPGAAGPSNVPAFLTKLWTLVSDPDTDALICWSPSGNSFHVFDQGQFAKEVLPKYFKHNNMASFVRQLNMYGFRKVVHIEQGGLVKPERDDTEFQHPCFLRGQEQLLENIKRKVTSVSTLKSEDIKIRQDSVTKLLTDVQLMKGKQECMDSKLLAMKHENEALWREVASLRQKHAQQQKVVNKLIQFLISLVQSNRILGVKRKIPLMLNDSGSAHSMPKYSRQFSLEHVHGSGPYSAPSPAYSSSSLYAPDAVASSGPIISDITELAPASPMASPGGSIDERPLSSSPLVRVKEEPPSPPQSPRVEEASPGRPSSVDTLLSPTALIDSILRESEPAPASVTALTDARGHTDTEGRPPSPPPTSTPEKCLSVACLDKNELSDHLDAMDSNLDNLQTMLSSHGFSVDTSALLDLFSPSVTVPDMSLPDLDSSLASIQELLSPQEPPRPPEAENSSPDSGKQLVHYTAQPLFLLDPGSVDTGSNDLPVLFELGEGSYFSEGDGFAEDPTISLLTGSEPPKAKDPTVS
The next assay concerns the target T8, SPIC (Homo sapiens, UniProt Q8N5J4 1-248).
T8 sequence: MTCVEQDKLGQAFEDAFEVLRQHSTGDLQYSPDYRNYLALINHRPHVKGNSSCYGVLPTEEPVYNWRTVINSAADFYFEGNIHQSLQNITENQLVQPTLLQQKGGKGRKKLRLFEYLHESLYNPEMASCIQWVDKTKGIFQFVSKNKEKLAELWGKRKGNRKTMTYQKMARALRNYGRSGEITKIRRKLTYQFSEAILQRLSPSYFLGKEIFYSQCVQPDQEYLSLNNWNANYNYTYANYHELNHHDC
Particulars: protein: recombinant; tags: N-terminal GST; dsDNA, one strand shown. Summed up:
as §1

A further assay has as its target ELF4 (Homo sapiens, UniProt Q99607 1-663). Conditions: protein: recombinant; tags: N-terminal GST; dsDNA, one strand shown. Summed up:
as §1

In the next assay the target is T9, ELK4 (Homo sapiens, UniProt P28324-2 1-405).
T9 sequence: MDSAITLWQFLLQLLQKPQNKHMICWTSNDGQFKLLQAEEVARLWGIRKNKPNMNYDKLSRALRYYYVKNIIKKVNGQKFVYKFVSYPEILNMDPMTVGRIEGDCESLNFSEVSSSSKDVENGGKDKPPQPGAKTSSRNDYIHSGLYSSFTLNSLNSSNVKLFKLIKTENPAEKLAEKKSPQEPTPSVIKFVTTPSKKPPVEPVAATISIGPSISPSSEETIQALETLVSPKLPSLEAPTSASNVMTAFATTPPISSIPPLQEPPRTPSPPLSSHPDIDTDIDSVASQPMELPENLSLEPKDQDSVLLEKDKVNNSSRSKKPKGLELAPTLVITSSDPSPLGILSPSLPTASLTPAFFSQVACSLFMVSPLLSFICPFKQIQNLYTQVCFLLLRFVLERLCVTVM
Particulars: protein: recombinant; tags: N-terminal GST; dsDNA, one strand shown. The method in brief: as §1

In a further assay the target is T10, ETV2 (Homo sapiens, UniProt O00321 1-342).
T10 sequence: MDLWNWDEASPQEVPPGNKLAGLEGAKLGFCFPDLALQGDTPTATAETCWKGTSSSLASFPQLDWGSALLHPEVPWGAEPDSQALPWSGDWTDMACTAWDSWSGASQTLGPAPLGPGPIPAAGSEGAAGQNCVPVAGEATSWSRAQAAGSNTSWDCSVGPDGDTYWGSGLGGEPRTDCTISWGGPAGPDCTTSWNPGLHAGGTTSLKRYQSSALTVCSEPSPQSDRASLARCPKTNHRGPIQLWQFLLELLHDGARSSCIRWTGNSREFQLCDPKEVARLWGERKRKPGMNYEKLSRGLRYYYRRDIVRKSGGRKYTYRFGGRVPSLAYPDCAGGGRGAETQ
Particulars: protein: recombinant; tags: N-terminal GST; dsDNA, one strand shown. Summed up: as §1

The next assay has as its target T11, ELF3 (Homo sapiens, UniProt P78545 1-371).
T11 sequence: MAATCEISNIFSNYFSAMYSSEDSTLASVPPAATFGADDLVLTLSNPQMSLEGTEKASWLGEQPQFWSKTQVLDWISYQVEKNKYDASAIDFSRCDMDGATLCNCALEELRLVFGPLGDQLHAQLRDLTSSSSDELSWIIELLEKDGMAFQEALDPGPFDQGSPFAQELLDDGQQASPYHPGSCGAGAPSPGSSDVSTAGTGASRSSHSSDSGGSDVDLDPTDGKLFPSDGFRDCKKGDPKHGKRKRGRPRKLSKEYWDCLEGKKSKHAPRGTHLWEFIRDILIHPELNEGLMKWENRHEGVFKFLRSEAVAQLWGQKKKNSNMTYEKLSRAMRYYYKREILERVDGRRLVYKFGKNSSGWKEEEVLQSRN
Conditions: protein: recombinant; tags: N-terminal GST; dsDNA, one strand shown. The method in brief:
as §1

In another assay the target is ETV1 (Homo sapiens, UniProt P50549 1-477). Conditions: protein: recombinant; tags: N-terminal GST; dsDNA, one strand shown. The method in brief:
as §1

Chain of ELF4 (Q99607 whole entry): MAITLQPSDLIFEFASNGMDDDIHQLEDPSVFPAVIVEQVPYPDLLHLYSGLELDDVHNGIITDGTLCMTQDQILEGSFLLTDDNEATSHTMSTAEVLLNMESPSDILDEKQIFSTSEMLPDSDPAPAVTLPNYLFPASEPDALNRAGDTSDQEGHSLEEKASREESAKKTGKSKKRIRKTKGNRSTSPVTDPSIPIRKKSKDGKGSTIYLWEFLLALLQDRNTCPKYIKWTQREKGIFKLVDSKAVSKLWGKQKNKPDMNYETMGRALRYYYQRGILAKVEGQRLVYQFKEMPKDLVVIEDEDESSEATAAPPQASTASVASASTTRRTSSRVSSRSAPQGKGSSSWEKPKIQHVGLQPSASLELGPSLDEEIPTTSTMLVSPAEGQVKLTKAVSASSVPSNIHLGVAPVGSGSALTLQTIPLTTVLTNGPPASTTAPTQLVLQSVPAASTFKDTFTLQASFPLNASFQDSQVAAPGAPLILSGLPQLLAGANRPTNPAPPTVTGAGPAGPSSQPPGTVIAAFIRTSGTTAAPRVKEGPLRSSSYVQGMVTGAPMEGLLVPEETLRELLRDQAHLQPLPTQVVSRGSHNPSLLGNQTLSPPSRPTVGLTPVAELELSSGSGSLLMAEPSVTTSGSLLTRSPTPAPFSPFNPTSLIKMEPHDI
Chain of ETV1 (P50549 whole entry): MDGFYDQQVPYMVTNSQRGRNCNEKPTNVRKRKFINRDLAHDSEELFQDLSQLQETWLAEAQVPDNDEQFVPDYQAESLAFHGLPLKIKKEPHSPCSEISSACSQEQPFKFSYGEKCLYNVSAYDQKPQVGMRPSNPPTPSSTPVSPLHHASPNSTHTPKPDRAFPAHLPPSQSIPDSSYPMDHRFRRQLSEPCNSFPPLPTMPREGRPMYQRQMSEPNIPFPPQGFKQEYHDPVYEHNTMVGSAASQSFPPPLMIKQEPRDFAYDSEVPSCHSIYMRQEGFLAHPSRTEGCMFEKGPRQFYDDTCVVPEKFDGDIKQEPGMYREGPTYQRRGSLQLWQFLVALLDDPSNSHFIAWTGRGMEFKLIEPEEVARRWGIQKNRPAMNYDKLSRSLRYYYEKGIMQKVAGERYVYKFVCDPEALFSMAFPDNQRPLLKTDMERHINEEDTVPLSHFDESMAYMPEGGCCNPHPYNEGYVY
Chain of SPIB (Q01892 whole entry): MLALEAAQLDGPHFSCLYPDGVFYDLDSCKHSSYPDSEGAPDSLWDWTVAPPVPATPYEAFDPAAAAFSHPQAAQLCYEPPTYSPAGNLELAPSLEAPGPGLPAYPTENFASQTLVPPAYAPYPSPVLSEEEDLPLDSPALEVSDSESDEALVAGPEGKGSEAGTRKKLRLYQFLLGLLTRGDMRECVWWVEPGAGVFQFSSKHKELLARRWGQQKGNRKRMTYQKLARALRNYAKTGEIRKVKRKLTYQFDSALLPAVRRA

Regarding ATGGTC, the binding signal is 1.66 fold enrichment (6-mer frequency, TF over GST control) with FLI1; 1.45 fold enrichment (6-mer frequency, TF over GST control) in the assay with ELK1; 1.65 fold enrichment (6-mer frequency, TF over GST control) in the assay with GABPA; 1.69 fold enrichment (6-mer frequency, TF over GST control) in the assay with ERG; 1.55 fold enrichment (6-mer frequency, TF over GST control) in the assay with ELF1; 1.47 fold enrichment (6-mer frequency, TF over GST control) with EHF. The binding signal was 1.64 fold enrichment (6-mer frequency, TF over GST control) with SPI1; 1.66 fold enrichment (6-mer frequency, TF over GST control) with SPIB; 1.52 fold enrichment (6-mer frequency, TF over GST control) with ELK3; 1.36 fold enrichment (6-mer frequency, TF over GST control) with FEV; 1.57 fold enrichment (6-mer frequency, TF over GST control) with ETV5; 1.01 fold enrichment (6-mer frequency, TF over GST control) in the assay with HSF1. In addition, the binding signal with SPIC was 1.63 fold enrichment (6-mer frequency, TF over GST control); with ELF4, 1.59 fold enrichment (6-mer frequency, TF over GST control); in the assay with ELK4 it was 1.38 fold enrichment (6-mer frequency, TF over GST control); with ETV2, 1.47 fold enrichment (6-mer frequency, TF over GST control); with ELF3, 1.48 fold enrichment (6-mer frequency, TF over GST control); in the assay with ETV1, 1.41 fold enrichment (6-mer frequency, TF over GST control).
